Test results published in PubChem BioAssay AID1159580 (chemical genetic matrix, 2015).
Where “and” joins values, the source holds several entries; their conditions need not be identical. Equal values may be shown once. Screen size: about 5,500 compounds; about 2,000 (36%) were called active. Roughly 18% stayed inconclusive and do not appear here. Rule as the data show it: active = normalized growth mostly below about 0.91 (no sharp cut-off); inconclusive = no clear call, values can overlap the other calls; inactive = mostly above about 0.92. Some of the results follow.

Experiment: chemical genetic growth profiling, strain panel (AID 1159580);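 also: tested at 20 µM; growth read once vehicle control cultures reached saturation at 30 °C; 1 = growth at the plate median or of vehicle wells; lower values mean less growth of the strain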
Conditions: growth OD

Measured: normalized growth

CC1(C)NC(=O)N(c2ccc([N+](=O)[O-])c(C(F)(F)F)c2)C1=O
inactive: S. cerevisiae deletion strains, locus YJR075W, strain HOC1, stronger effect = lower value 1.01 | S. cerevisiae deletion strains, locus YKL009W, strain mrt4, stronger effect = lower value 0.969 | S. cerevisiae deletion strains, locus YKL068W, stronger effect = lower value 0.992 | S. cerevisiae deletion strains, locus YKL085W, strain MDH1 (second series), stronger effect = lower value 0.988 | S. cerevisiae deletion strains, locus YKL085W, strain MDH1, stronger effect = lower value 0.988 | S. cerevisiae deletion strains, locus YKL160W, strain elf1, stronger effect = lower value 0.988 | S. cerevisiae deletion strains, locus YKL190W, strain CNB1, stronger effect = lower value 1.01 | S. cerevisiae deletion strains, locus YKR001C, strain vps1, stronger effect = lower value 0.975 | S. cerevisiae deletion strains, locus YKR026C, strain gcn3, stronger effect = lower value 0.984 | S. cerevisiae deletion strains, locus YKR091W, strain srl3, stronger effect = lower value 0.989 | S. cerevisiae deletion strains, locus YLL001W, strain dnm1, stronger effect = lower value 0.986 | S. cerevisiae deletion strains, locus YLL026W, stronger effect = lower value 0.98 | S. cerevisiae deletion strains, locus YLL041C, strain sdh2, stronger effect = lower value 0.988 | S. cerevisiae deletion strains, locus YLR027C, strain aat2, stronger effect = lower value 0.986 | S. cerevisiae deletion strains, locus YLR039C, strain RIC1, stronger effect = lower value 0.984 | S. cerevisiae deletion strains, locus YLR058C, strain SHM2, stronger effect = lower value 1.02 | S. cerevisiae deletion strains, locus YLR102C, strain apc9, stronger effect = lower value 0.965 | S. cerevisiae deletion strains, locus YLR113W, strain HOG1, stronger effect = lower value 1.03 | S. cerevisiae deletion strains, locus YLR221C, strain rsa3, stronger effect = lower value 0.98 | S. cerevisiae deletion strains, locus YLR258W, strain gsy2, stronger effect = lower value 0.984 | S. cerevisiae deletion strains, locus YLR262C, strain YPT6 (second series), stronger effect = lower value 0.94 | S. cerevisiae deletion strains, locus YLR262C, strain YPT6, stronger effect = lower value 0.988 | S. cerevisiae deletion strains, locus YLR268W, strain sec22, stronger effect = lower value 0.974 | S. cerevisiae deletion strains, locus YLR320W, strain mms22, stronger effect = lower value 0.995 | S. cerevisiae deletion strains, locus YLR330W, strain CHS5, stronger effect = lower value 1.01 | S. cerevisiae deletion strains, locus YLR342W, strain FKS1 (second series), stronger effect = lower value 1.03 | S. cerevisiae deletion strains, locus YLR342W, strain FKS1, stronger effect = lower value 0.983 | S. cerevisiae deletion strains, locus YLR357W, strain rsc2, stronger effect = lower value 0.98 | S. cerevisiae deletion strains, locus YLR370C, strain arc18, stronger effect = lower value 0.971 | S. cerevisiae deletion strains, locus YLR371W, strain rom2, stronger effect = lower value 0.98 | S. cerevisiae deletion strains, locus YLR384C, strain iki3, stronger effect = lower value 0.989 | S. cerevisiae deletion strains, locus YLR418C, strain cdc73, stronger effect = lower value 0.942 | S. cerevisiae deletion strains, locus YML016C, strain PPZ1, stronger effect = lower value 1.02 | S. cerevisiae deletion strains, locus YML032C, strain rad52, stronger effect = lower value 0.986 | S. cerevisiae deletion strains, locus YML120C, strain ndi1, stronger effect = lower value 0.991 | S. cerevisiae deletion strains, locus YML124C, strain tub3, stronger effect = lower value 0.981 | S. cerevisiae deletion strains, locus YMR058W, strain fet3, stronger effect = lower value 0.987 | S. cerevisiae deletion strains, locus YMR078C, strain ctf18, stronger effect = lower value 0.988 | S. cerevisiae deletion strains, locus YMR125W, strain sto1, stronger effect = lower value 0.972 | S. cerevisiae deletion strains, locus YMR129W, stronger effect = lower value 0.986 | S. cerevisiae deletion strains, locus YMR205C, strain PFK2, stronger effect = lower value 0.972 | S. cerevisiae deletion strains, locus YMR223W, strain ubp8, stronger effect = lower value 0.983 | S. cerevisiae deletion strains, locus YMR231W, strain pep5, stronger effect = lower value 0.981 | S. cerevisiae deletion strains, locus YMR263W, strain SAP30, stronger effect = lower value 1 | S. cerevisiae deletion strains, locus YMR307W, strain GAS1, stronger effect = lower value 1.01 and 0.988 | S. cerevisiae deletion strains, locus YNL067W, strain RPL9B, stronger effect = lower value 0.987 | S. cerevisiae deletion strains, locus YNL071W, strain lat1, stronger effect = lower value 0.996 | S. cerevisiae deletion strains, locus YNL128W, strain TEP1, stronger effect = lower value 1 | S. cerevisiae deletion strains, locus YNL153C, strain GIM3, stronger effect = lower value 1.01 | S. cerevisiae deletion strains, locus YNL175C, strain NOP13, stronger effect = lower value 0.979 | S. cerevisiae deletion strains, locus YNL183C, strain NPR1, stronger effect = lower value 0.946 | S. cerevisiae deletion strains, locus YNL197C, strain WHI3, stronger effect = lower value 0.968 | S. cerevisiae deletion strains, locus YNL209W, strain ssb2, stronger effect = lower value 0.988 | S. cerevisiae deletion strains, locus YNL224C, strain SQS1, stronger effect = lower value 0.991 | S. cerevisiae deletion strains, locus YNL233W, strain BNI4, stronger effect = lower value 1.01 | S. cerevisiae deletion strains, locus YNL248C, strain rpa49, stronger effect = lower value 0.98 | S. cerevisiae deletion strains, locus YNL250W, strain rad50, stronger effect = lower value 0.987 | S. cerevisiae deletion strains, locus YNL271C, strain bni1, stronger effect = lower value 0.966 | S. cerevisiae deletion strains, locus YNL298W, strain CLA4, stronger effect = lower value 0.975 | S. cerevisiae deletion strains, locus YNL307C, strain MCK1, stronger effect = lower value 0.98 | S. cerevisiae deletion strains, locus YNL322C, strain KRE1 (second series), stronger effect = lower value 0.991 | S. cerevisiae deletion strains, locus YNL322C, strain KRE1, stronger effect = lower value 1.01 and 0.995 | S. cerevisiae deletion strains, locus YNR049C, strain mso1, stronger effect = lower value 0.984 | S. cerevisiae deletion strains, locus YNR052C, strain pop2, stronger effect = lower value 0.977 | S. cerevisiae deletion strains, locus YOL006C, strain TOP1, stronger effect = lower value 0.959 | S. cerevisiae deletion strains, locus YOL012C, strain htz1 0.756 | S. cerevisiae deletion strains, locus YOL147C, strain pex11, stronger effect = lower value 0.976 | S. cerevisiae deletion strains, locus YOR001W, strain rrp6, stronger effect = lower value 0.989 | S. cerevisiae deletion strains, locus YOR061W, strain CKA2, stronger effect = lower value 1.01 | S. cerevisiae deletion strains, locus YOR069W, strain VPS5, stronger effect = lower value 1.01 | S. cerevisiae deletion strains, locus YOR070C, strain gyp1, stronger effect = lower value 0.987 | S. cerevisiae deletion strains, locus YOR080W, strain dia2, stronger effect = lower value 0.987 | S. cerevisiae deletion strains, locus YOR083W, strain WHI5 (second series), stronger effect = lower value 0.979 | S. cerevisiae deletion strains, locus YOR083W, strain WHI5, stronger effect = lower value 0.99 | S. cerevisiae deletion strains, locus YOR106W, strain vam3, stronger effect = lower value 0.981 | S. cerevisiae deletion strains, locus YOR136W, strain idh2, stronger effect = lower value 0.977 | S. cerevisiae deletion strains, locus YOR144C, strain elg1, stronger effect = lower value 0.976 | S. cerevisiae deletion strains, locus YOR184W, strain ser1, stronger effect = lower value 0.975 | S. cerevisiae deletion strains, locus YOR231W, strain MKK1, stronger effect = lower value 1.01 | S. cerevisiae deletion strains, locus YOR265W, strain rbl2, stronger effect = lower value 0.987 | S. cerevisiae deletion strains, locus YOR270C, strain vph1, stronger effect = lower value 0.974 | S. cerevisiae deletion strains, locus YOR290C, strain snf2, stronger effect = lower value 0.996 | S. cerevisiae deletion strains, locus YOR316C, strain cot1, stronger effect = lower value 0.99 | S. cerevisiae deletion strains, locus YPL051W, strain arl3, stronger effect = lower value 0.985 | S. cerevisiae deletion strains, locus YPL055C, strain LGE1, stronger effect = lower value 1.01 and 0.996 | S. cerevisiae deletion strains, locus YPL078C, strain atp4, stronger effect = lower value 0.978 | S. cerevisiae deletion strains, locus YPL106C, strain sse1, stronger effect = lower value 0.962 | S. cerevisiae deletion strains, locus YPL240C, strain hsp82, stronger effect = lower value 0.987 | S. cerevisiae deletion strains, locus YPL241C, strain CIN2, stronger effect = lower value 1.01 and 0.997 | S. cerevisiae deletion strains, locus YPL256C, strain CLN2, stronger effect = lower value 0.996 | S. cerevisiae deletion strains, locus YPR119W, strain clb2, stronger effect = lower value 0.969 | S. cerevisiae deletion strains, locus YPR141C, strain kar3, stronger effect = lower value 0.99 | S. cerevisiae deletion strains, locus YPR163C, strain tif3, stronger effect = lower value 0.979 | S. cerevisiae deletion strains, locus YPR167C, strain met16, stronger effect = lower value 0.975 | S. cerevisiae deletion strains, strain wtn01, stronger effect = lower value 0.969 | S. cerevisiae strains, strain wild type, stronger effect = lower value 1
